Where a name gives a salt, the structure may show the parent alone.

The first experiment deals with Vero E6 infected with SARS-CoV-2. In words: morphology score (similarity to uninfected cells); higher = more like uninfected cells. To be noted: 24 h.
The compound `COc1cc(C(=S)N2CCOCC2)cc(OC)c1OC` [sulmetozine] (10 µM) returned a morphology score of 0.0452. The same measure, in the same setting: under `C#C[C@]1(O)CC[C@H]2[C@@H]3CCC4=Cc5oncc5C[C@]4(C)[C@H]3CC[C@@]21C` [danazol] (10 µM) stands 0.377.

Compound `NC(=O)Cc1cccc(C(=O)c2ccccc2)c1N` [nepafenac] (10 µM) yielded a morphology score of 0.0605.

In the case of `O=C(CSc1nc2c(c(=O)n1-c1ccccc1)SCC2)Nc1ccc(-c2ccccc2)cn1` (10 µM), the morphology score was 0.109. Same read-out and setting: under `CN[C@@H]1[C@H](O[C@H]2[C@H](O[C@H]3[C@H](O)[C@@H](O)[C@H](N=C(N)N)[C@@H](O)[C@@H]3N=C(N)N)O[C@@H](C)[C@]2(O)C=O)O[C@@H](CO)[C@H](O)[C@H]1O` [STREPTOMYCIN SULFATE [5mM; 10% aq DMSO + 5mM ethanolamine]] (10 µM) stands 0.104. On the same count and under the same terms, under `COc1cc2c(Oc3ccc(NC(=O)C4(C(=O)Nc5ccc(F)cc5)CC4)cc3F)ccnc2cc1OCCCN1CCOCC1` [foretinib] (10 µM) stands 0.152; under `CCCCC/C=C\C/C=C\C/C=C\C/C=C\CCCC(=O)Nc1ccc(O)cc1` (10 µM), 0.0145; under `CCn1c(-c2nonc2N)nc2cncc(C(=O)N3CC[C@H](N)C3)c21` (0.833333 µM), 0.488. On the same count and under the same terms, under `Cc1ccc(C)c(OCCCC(C)(C)C(=O)O)c1` [gemfibrozil] (10 µM) stands -0.0506; under `O=C(N/N=C/c1ccc([N+](=O)[O-])o1)c1cc([N+](=O)[O-])cc([N+](=O)[O-])c1O` [nifursol] (10 µM), 0.0974; under `CO/N=C(\C(=O)N[C@@H]1C(=O)N2C(C(=O)OCOC(=O)C(C)(C)C)=C(C)CS[C@H]12)c1csc(N)n1` [cefetamet-pivoxil] (10 µM), 0.225.

For `CNC(=O)c1ccccc1Sc1ccc2c(/C=C/c3ccccn3)n[nH]c2c1` [axitinib] (10 µM), the morphology score amounted to 0.563.

For `CN1CC[C@@H]2CN3CCc4cccc(c43)[C@@H]2C1` (10 µM), the morphology score was -0.0541. `CC(=O)NC1CCSC1=O` (stereo not given) [citiolone] (10 µM) showed a morphology score of -0.0164. With `CN(c1ccc(NC(=O)Nc2ccccc2)cc1)S(=O)(=O)c1cnn(-c2ccc(F)cc2)c1` (10 µM), the morphology score is 0.268.

The next experiment has the same test system. Put plainly: SARS-CoV-2 infection rate relative to infected DMSO; higher = more infection, active = 60 or less. As to conditions: 24 h.
For `OCCN1CCN(CCCN2c3ccccc3Sc3ccc(C(F)(F)F)cc32)CC1` [fluphenazine] (0.833333 µM), the SARS-CoV-2 infection rate was 116% (inactive). Still for that read-out and setting: under `CCCCOc1cc(C(=O)NCCN(CC)CC)c2ccccc2n1` [cinchocaine] (10 µM) stands 88% (inactive); under `COC(=O)C(Cc1ccc(OCCn2c(=O)sc3cc(C(=O)c4ccccc4)ccc32)cc1)C(=O)OC` (10 µM), 88.5% (inactive). Still for that read-out and setting: under `CC(C)[N+](C)(CCC(C(N)=O)(c1ccccc1)c1ccccc1)C(C)C` [isopropamide-iodide] (10 µM) stands 100% (inactive); under `CCCC[C@H](NC(=O)[C@@H]1[C@@H]2[C@H](CN1C(=O)[C@@H](NC(=O)NC1(CS(=O)(=O)C(C)(C)C)CCCCC1)C(C)(C)C)C2(C)C)C(=O)C(=O)NC1CC1` [narlaprevir] (10 µM), 111% (inactive). Regarding `CCc1oc2ccccc2c1C(=O)c1cc(Br)c(O)c(Br)c1` [benzbromarone] (10 µM), the SARS-CoV-2 infection rate was 85.5% (inactive).

For the compound `O=C(O)CSCC(=O)NC1CCSC1=O` (stereo not given) [erdosteine] (10 µM), the SARS-CoV-2 infection rate is 104% (inactive). For the compound `CCOc1ccc(NC(=S)N2CCC(C(O)(c3ccccc3)c3ccccc3)CC2)cc1` (10 µM), the SARS-CoV-2 infection rate is 86.5% (inactive). Still for that read-out and setting: under `C/C=C1\[C@H]2C=C(C)C[C@]1(N)c1ccc(=O)[nH]c1C2` [(-)-Huperzine A] (10 µM) stands 108% (inactive). The same measure, in the same setting: under `CCCCC1=NC2(CCCC2)C(=O)N1Cc1ccc(-c2ccccc2-c2nnn[nH]2)cc1` [irbesartan] (10 µM) stands 96.5% (inactive). The same measure, in the same setting: under `CNC(=O)c1ccc2c(c1)S(=O)(=O)c1ccccc1C2=O` (10 µM) stands 108% (inactive); under `CN1CCC(=C2c3ccccc3C=Cc3ccccc32)CC1` [cyproheptadine] (0.833333 µM), 102% (inactive); under `CCN(Cc1ccc(Cl)nc1)/C(=C/[N+](=O)[O-])NC` [nitenpyram] (10 µM), 101% (inactive). In the case of `Cc1cc(OCc2nc(-c3ccccc3Cl)cs2)ccc1OCC(=O)O` [GPR120-modulator-1] (10 µM), the SARS-CoV-2 infection rate was 100% (inactive). On the same count and under the same terms, under `O=C1NC(c2cccc([N+](=O)[O-])c2)=CCN1c1ccccc1O` [icilin] (10 µM) stands 100% (inactive); under `CN(C)CCCN1c2ccccc2Sc2ccc(Cl)cc21` [chlorpromazine] (0.833333 µM), 98.5% (inactive); under `Nc1nc(OCc2cc(Br)cs2)c2[nH]cnc2n1` [lomeguatrib] (10 µM), 104% (inactive). Still for that read-out and setting: under `Cc1c[nH]c(=O)n(CCCN2CCN(c3ccccc3OCC(F)(F)F)CC2)c1=O` (10 µM) stands 111% (inactive).

With `C=CC(=O)N1CCC[C@@H](n2nc(-c3ccc(Oc4ccccc4)cc3)c3c(N)ncnc32)C1` [ibrutinib] (10 µM), the SARS-CoV-2 infection rate was 109% (inactive).

Consider `CC[C@@H]1C(=O)N(C)c2cnc(Nc3ccc(C(=O)N[C@H]4CC[C@H](N5CCN(CC6CC6)CC5)CC4)cc3OC)nc2N1C(C)C` [volasertib] (10 µM), for which the SARS-CoV-2 infection rate is 104% (inactive). As to `CCC1(c2ccc(N)cc2)CCC(=O)NC1=O` (stereo not given) [aminoglutethimide] (10 µM), the SARS-CoV-2 infection rate is 110% (inactive). On to `Cc1n[nH]c2ccc(-c3cncc(OC[C@@H](N)Cc4ccccc4)c3)cc12` (10 µM), for which the SARS-CoV-2 infection rate is 92.5% (inactive). Same read-out and setting: under `CC1(N)CCN(c2cnc(-c3cccc(Cl)c3Cl)c(N)n2)CC1` (0.833333 µM) stands 112% (inactive); under `CCC(O)(CC(N)=O)c1ccccc1` (stereo not given) [3-hydroxy-3-phenylpentanamide] (10 µM), 112% (inactive); under `N#CCNC(=O)c1ccc(-c2ccnc(Nc3ccc(N4CCOCC4)cc3)n2)cc1` (0.833333 µM), 103% (inactive). Still for that read-out and setting: under `COc1cc(C(=S)N2CCOCC2)cc(OC)c1OC` [sulmetozine] (10 µM) stands 106% (inactive); under `C#C[C@]1(O)CC[C@H]2[C@@H]3CCC4=Cc5oncc5C[C@]4(C)[C@H]3CC[C@@]21C` [danazol] (10 µM), 72% (inactive). In the case of `NC(=O)Cc1cccc(C(=O)c2ccccc2)c1N` [nepafenac] (10 µM), the SARS-CoV-2 infection rate is 120% (inactive).

`O=C(CSc1nc2c(c(=O)n1-c1ccccc1)SCC2)Nc1ccc(-c2ccccc2)cn1` (10 µM): the SARS-CoV-2 infection rate is 112% (inactive).

On to `CN[C@@H]1[C@H](O[C@H]2[C@H](O[C@H]3[C@H](O)[C@@H](O)[C@H](N=C(N)N)[C@@H](O)[C@@H]3N=C(N)N)O[C@@H](C)[C@]2(O)C=O)O[C@@H](CO)[C@H](O)[C@H]1O` [STREPTOMYCIN SULFATE [5mM; 10% aq DMSO + 5mM ethanolamine]] (10 µM), for which the SARS-CoV-2 infection rate was 104% (inactive).

Consider `COc1cc2c(Oc3ccc(NC(=O)C4(C(=O)Nc5ccc(F)cc5)CC4)cc3F)ccnc2cc1OCCCN1CCOCC1` [foretinib] (10 µM), for which the SARS-CoV-2 infection rate was 106% (inactive). The same measure, in the same setting: under `CCCCC/C=C\C/C=C\C/C=C\C/C=C\CCCC(=O)Nc1ccc(O)cc1` (10 µM) stands 106% (inactive). The same measure, in the same setting: under `CCn1c(-c2nonc2N)nc2cncc(C(=O)N3CC[C@H](N)C3)c21` (0.833333 µM) stands 87% (inactive); under `Cc1ccc(C)c(OCCCC(C)(C)C(=O)O)c1` [gemfibrozil] (10 µM), 98.5% (inactive).

For the compound `O=C(N/N=C/c1ccc([N+](=O)[O-])o1)c1cc([N+](=O)[O-])cc([N+](=O)[O-])c1O` [nifursol] (10 µM), the SARS-CoV-2 infection rate was 111% (inactive). Take `CO/N=C(\C(=O)N[C@@H]1C(=O)N2C(C(=O)OCOC(=O)C(C)(C)C)=C(C)CS[C@H]12)c1csc(N)n1` [cefetamet-pivoxil] (10 µM): the SARS-CoV-2 infection rate was 96.5% (inactive).

With `CNC(=O)c1ccccc1Sc1ccc2c(/C=C/c3ccccn3)n[nH]c2c1` [axitinib] (10 µM), the SARS-CoV-2 infection rate was 80.5% (inactive). Still for that read-out and setting: under `CN1CC[C@@H]2CN3CCc4cccc(c43)[C@@H]2C1` (10 µM) stands 108% (inactive); under `CC(=O)NC1CCSC1=O` (stereo not given) [citiolone] (10 µM), 107% (inactive). Still for that read-out and setting: under `CN(c1ccc(NC(=O)Nc2ccccc2)cc1)S(=O)(=O)c1cnn(-c2ccc(F)cc2)c1` (10 µM) stands 83.5% (inactive).

The values above are taken from the supplement of paper PMC13380429.
